Laboratory results taken from the supplement of paper PMC8728848.
This excerpt belongs to a sample that is enriched for the strongest signals.

Tests used:
Test in all cases: glycan array binding signal (z-score within array); higher = stronger binding
Details in all cases: glycan notation: IUPAC condensed, linker removed
[1] = molecular target: Fuc(a1-2)Gal(b1-4)GlcNAc(b1-2)[Fuc(a1-2)Gal(b1-4)GlcNAc(b1-4)]Man(a1-3)[Fuc(a1-2)Gal(b1-4)GlcNAc(b1-2)Man(a1-6)]Man(b1-4)GlcNAc(b1-4)GlcNAc
How it was run: (§1)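 Negative Z-scores can be read as non-binding. The Z-score is calculated within each array and then averaged across arrays of one protein sequence at different concentrations or buffers and across linkers. Arrays, 3228 in all, were curated from the Consortium for Functional Glycomics database and kept only where the protein sequence was available.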

[2] = molecular target: Fuc(a1-2)Gal(b1-4)GlcNAc(b1-3)[Fuc(a1-2)Gal(b1-4)GlcNAc(b1-6)]GalNAc
How it was run: as §1

[3] = molecular target: Fuc(a1-2)Gal(b1-4)GlcNAc(b1-6)GalNAc
How it was run: as §1

[4] = molecular target: Fuc(a1-2)[Gal(a1-3)]Gal(b1-3)GlcNAc(b1-6)GalNAc
How it was run: as §1

[5] = molecular target: Fuc(a1-2)[Gal(a1-3)]Gal(b1-4)GlcNAc
How it was run: as §1

[6] = molecular target: Fuc(a1-2)[Gal(a1-3)]Gal(b1-4)GlcNAc(b1-2)Man
How it was run: as §1

[7] = molecular target: Fuc(a1-2)[Gal(a1-3)]Gal(b1-4)GlcNAc(b1-3)[Fuc(a1-2)[Gal(a1-3)]Gal(b1-4)GlcNAc(b1-6)]GalNAc
How it was run: as §1

[8] = molecular target: Fuc(a1-2)[GalNAc(a1-3)]Gal(b1-4)GlcNAc(b1-6)GalNAc
How it was run: as §1

[9] = molecular target: Fuc(a1-2)[GalNAc(a1-4)]Gal(b1-4)GlcNAc
How it was run: as §1

[10] = molecular target: Gal(a1-4)Gal(b1-4)GlcNAc(b1-2)Man(a1-3)[Gal(a1-4)Gal(b1-4)GlcNAc(b1-2)Man(a1-6)]Man(b1-4)GlcNAc(b1-4)GlcNAc
How it was run: as §1

Gal(b1-3)Gal = molecular target: Gal(b1-3)Gal
How it was run: as §1

[11] = molecular target: Gal(b1-3)GlcNAc(b1-6)[Gal(b1-3)]GalNAc
How it was run: as §1

[12] = molecular target: Gal(b1-3)[Fuc(a1-4)]GlcNAc(b1-2)Man(a1-3)[Gal(b1-3)[Fuc(a1-4)]GlcNAc(b1-2)Man(a1-6)]Man(b1-4)GlcNAc(b1-4)[Fuc(a1-6)]GlcNAc
How it was run: as §1

[13] = molecular target: Gal(b1-4)GlcNAc(b1-2)Man(a1-3)[Gal(b1-4)GlcNAc(b1-2)Man(a1-6)]Man(b1-4)GlcNAc(b1-4)GlcNAc
How it was run: as §1

[14] = molecular target: Gal(b1-4)GlcNAc(b1-2)Man(a1-3)[GlcNAc(b1-4)][Gal(b1-4)GlcNAc(b1-2)Man(a1-6)]Man(b1-4)GlcNAc(b1-4)GlcNAc
How it was run: as §1

[15] = molecular target: Gal(b1-4)GlcNAc(b1-2)[Gal(b1-4)GlcNAc(b1-4)]Man(a1-3)[GlcNAc(b1-4)][Gal(b1-4)GlcNAc(b1-2)[Gal(b1-4)GlcNAc(b1-6)]Man(a1-6)]Man(b1-4)GlcNAc(b1-4)GlcNAc
How it was run: as §1

[16] = molecular target: Gal(b1-4)GlcNAc(b1-2)[Gal(b1-4)GlcNAc(b1-6)]Man(a1-6)[GlcNAc(b1-4)][Gal(b1-4)GlcNAc(b1-2)Man(a1-3)]Man(b1-4)GlcNAc(b1-4)GlcNAc
How it was run: as §1

[17] = molecular target: Gal(b1-4)GlcNAc(b1-3)Gal(b1-4)GlcNAc(b1-3)Gal(b1-4)GlcNAc(b1-2)Man(a1-3)[Gal(b1-4)GlcNAc(b1-3)Gal(b1-4)GlcNAc(b1-3)Gal(b1-4)GlcNAc(b1-2)Man(a1-6)]Man(b1-4)GlcNAc(b1-4)GlcNAc
How it was run: as §1

[18] = molecular target: Gal(b1-4)GlcNAc(b1-3)Gal(b1-4)GlcNAc(b1-3)Gal(b1-4)GlcNAc(b1-3)Gal(b1-4)GlcNAc(b1-2)[Gal(b1-4)GlcNAc(b1-3)Gal(b1-4)GlcNAc(b1-3)Gal(b1-4)GlcNAc(b1-3)Gal(b1-4)GlcNAc(b1-6)]Man(a1-6)[Gal(b1-4)GlcNAc(b1-3)Gal(b1-4)GlcNAc(b1-3)Gal(b1-4)GlcNAc(b1-3)Gal(b1-4)GlcNAc(b1-2)Man(a1-3)]Man(b1-4)GlcNAc(b1-4)[Fuc(a1-6)]GlcNAc
How it was run: as §1

[19] = molecular target: Gal(b1-4)GlcNAc(b1-3)Gal(b1-4)GlcNAc(b1-3)Gal(b1-4)GlcNAc(b1-3)Gal(b1-4)GlcNAc(b1-3)Gal(b1-4)GlcNAc(b1-3)Gal(b1-4)GlcNAc(b1-2)Man(a1-3)[Gal(b1-4)GlcNAc(b1-3)Gal(b1-4)GlcNAc(b1-3)Gal(b1-4)GlcNAc(b1-3)Gal(b1-4)GlcNAc(b1-3)Gal(b1-4)GlcNAc(b1-3)Gal(b1-4)GlcNAc(b1-2)Man(a1-6)]Man(b1-4)GlcNAc(b1-4)GlcNAc
How it was run: as §1

Gal3S(b1-4)Glc6S = molecular target: Gal3S(b1-4)Glc6S
How it was run: as §1

Gal6S(b1-4)GlcNAc6S = molecular target: Gal6S(b1-4)GlcNAc6S
How it was run: as §1

GalNAc(a1-3)Gal = molecular target: GalNAc(a1-3)Gal
How it was run: as §1

GalNAc(a1-3)GalNAc = molecular target: GalNAc(a1-3)GalNAc
How it was run: as §1

GalNAc(b1-3)GalNAc = molecular target: GalNAc(b1-3)GalNAc
How it was run: as §1

GalNAc(b1-4)GlcNAc = molecular target: GalNAc(b1-4)GlcNAc
How it was run: as §1

[20] = molecular target: GalNAc(b1-4)GlcNAc(b1-2)Man
How it was run: as §1

GalNAc(b1-4)GlcNAc6S = molecular target: GalNAc(b1-4)GlcNAc6S
How it was run: as §1

GalNAc(b1-6)GalNAc = molecular target: GalNAc(b1-6)GalNAc
How it was run: as §1

GlcA(b1-3)Gal = molecular target: GlcA(b1-3)Gal
How it was run: as §1

[21] = molecular target: GlcNAc(a1-4)Gal(b1-3)GlcNAc
How it was run: as §1

B1: Cohesin-marm-DC-ASGPR (protein)
chain: LDITSHHHHHHDDLDAVRIKVDTVNAKPGDTVRIPVRFSGIPSKGIANCDFVYSYDPNVLEIIEIEPGDIIVDPNPDKSFDTAVYPDRKIIVFLFAEDSGTGAYAITKDGVFATIVAKVKEGAPNGLSVIKFVEVGGFANNDLVEQKTQFFDGGVNVGDTTEPATPTTPVTTPTTTDDLDAASSKFQRDLVTLRTDFSNFTSNTLAEIQALTSQGSSLQETIASLKAEVEGHKQELQAGASELQEHNKQKAHLGRCPHTCVCPSSFVCVPVHSEILLRVQQLVQDLNKLSCQVAILKNNATTERTCCPINWVEHQGSCYWFSRSGKTWPEAERYCQLENTHLVVINSREEQNFVQAHLGSAYTWMGLSDPEGVWKWVDGTDYSSGFQNWKPGQPDDWQGHGLGGGEDCAHFHPDGRWNDDVCQRSYHWVCEAGLTQASQDSHAS
- glycan array binding signal (z-score) [1]: -0.267
- glycan array binding signal (z-score) [2]: -0.236
- glycan array binding signal (z-score) [3]: 4.84
- glycan array binding signal (z-score) [4]: 4.11
- glycan array binding signal (z-score) [5]: -0.282
- glycan array binding signal (z-score) [6]: -0.239
- glycan array binding signal (z-score) [7]: -0.22
- glycan array binding signal (z-score) [8]: 4.32
- glycan array binding signal (z-score) [9]: 4.11
- glycan array binding signal (z-score) [10]: -0.267
- glycan array binding signal (z-score) (Gal(b1-3)Gal): -0.286
- glycan array binding signal (z-score) [11]: -0.272
- glycan array binding signal (z-score) [12]: -0.265
- glycan array binding signal (z-score) [13]: -0.277
- glycan array binding signal (z-score) [14]: -0.308
- glycan array binding signal (z-score) [15]: -0.268
- glycan array binding signal (z-score) [16]: -0.307
- glycan array binding signal (z-score) [17]: -0.177
- glycan array binding signal (z-score) [18]: -0.272
- glycan array binding signal (z-score) [19]: -0.295
- glycan array binding signal (z-score) (Gal3S(b1-4)Glc6S): -0.141
- glycan array binding signal (z-score) (Gal6S(b1-4)GlcNAc6S): -0.295
- glycan array binding signal (z-score) (GalNAc(a1-3)Gal): 4.28
- glycan array binding signal (z-score) (GalNAc(a1-3)GalNAc): -0.266
- glycan array binding signal (z-score) (GalNAc(b1-3)GalNAc): -0.307
- glycan array binding signal (z-score) (GalNAc(b1-4)GlcNAc): 4.21
- glycan array binding signal (z-score) [20]: 4.13
- glycan array binding signal (z-score) (GalNAc(b1-4)GlcNAc6S): 4.56
- glycan array binding signal (z-score) (GalNAc(b1-6)GalNAc): -0.303
- glycan array binding signal (z-score) (GlcA(b1-3)Gal): -0.309
- glycan array binding signal (z-score) [21]: -0.3
